Compound activity from PubChem BioAssay.
Insulin prom up: MIN6 insulin promoter up-regulation; MIN6 insulin promoter-GFP reporter, high-content imaging; stronger effect = higher value; z-score at 5 µM; 190,000 tested, 0.3% active;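 active = z-score above 3 at 5 µM with at least 500 cells counted in the well; inconclusive = wells under 500 cells, flagged as cytotoxic or low count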
ROMK mod: human ROMK K+ channel modulation, primary screen. Tet-inducible ROMK, thallium flux fluorescence; actives lie on both sides. P48048. AID 1918. B-score at 10 µM. 130,000 tested, 2% active;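 active = signal ratio slope over the read window, or its plate-corrected B-score, at least 3 SD from the plate mean, either direction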;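 note: B-score of the F/F0 ratio slope over 7 to 12 s after thallium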
KCC2 mod: modulators of human KCC2 chloride dependent transport | KCC2 cells, thallium flux FluoZin-2 fluorescence | B-score of Tl+ flux slope (higher = more flux/activation; lower = inhibition) at 10 µM | 190,000 tested, 2.2% active;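 active = thallium flux slope and its plate-corrected score both differing from the plate sample mean at a set confidence after two filtering rounds, in either direction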;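 note: slope of fluorescence scaled to starting intensity during 10 to 20 s after thallium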
L major viab: inhibitors of Leishmania major promastigote growth; Leishmania major promastigotes, resazurin fluorescence viability; inhibition, % at 10 µM; 200,000 tested, 9% active; in the data active = inhibition above about 50%;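 note: promastigotes grown with compound for 44 hours at 28 °C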
WT yeast gro inh: growth inhibition of WT yeast, mitochondrial fusion screen. inhibition, % at 10 µM. mitochondrial fusion phenotypic screen, WT strain. 190,000 tested, 2.1% active; in the data active = inhibition above about 58%; tested in S. cerevisiae
Insulin prom inh: TRM-6 insulin promoter activity inhibition; TRM-6 cells (human fetal islet line), insulin promoter-eGFP reporter, imaging; reporter expression induced with tamoxifen; inhibition, % at 2 µM; 130,000 tested, 0.9% active;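 active = inhibition above the mean plus 3 SD, with well images judged a real hit on visual review, cut at about 60% in these data, passing the limit was not always enough; inconclusive = inhibition over the cutoff but images rejected on review; inactive = inhibition not above the cutoff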
Numbers stand for hits; - = inactive; ? = inconclusive; . = not tested or not shown. In the library only some 12% were active in any assay of this set; here they are far more common.

SMILES | Insulin prom up | ROMK mod | KCC2 mod | L major viab | WT yeast gro inh | Insulin prom inh
O=C(Nc1ccc(Br)cc1)c1ccc(Br)c(S(=O)(=O)Nc2cccnc2)c1 | - | - | - | 72.7 | - | -
CCOC(=O)COc1ccc(C(=O)NC2CCCCC2)cc1 | 4.2 | . | - | - | - | -
Cc1nn(-c2ccccc2)c(C)c1C=O | . | . | - | . | . | .
O=[N+]([O-])c1ccc2nc(-c3ccc(Cl)cc3)[nH]c2c1 | - | - | - | - | 63 | -
O=C(NCC1CCCO1)C(c1cccs1)N(Cc1cccs1)C(=O)c1ccc(-c2ccccc2)[nH]1 (stereo not drawn) | - | - | - | 99 | - | -
Cc1ccc(S(=O)(=O)NNC(=O)c2ccoc2C)cc1 | - | . | - | . | . | .
CCN(CC)S(=O)(=O)c1ccc(C)c(NC(=S)N2CCN(C/C=C/c3ccccc3)CC2)c1 | - | . | - | 60.2 | - | -
CCCN1Cc2cccc(C(=O)NC(CC(=O)OCC)c3ccc(C)cc3)c2C1=O (stereo not drawn) | . | - | - | - | 66 | .
S=C(NCc1ccco1)Nc1cc(-c2ccccc2)[nH]n1 | - | - | - | - | 64 | .
Cc1ccc(S(=O)(=O)Nc2ccc(-c3csc(-c4ccccc4)n3)cc2)cc1 | - | - | - | - | - | -
O=C(CCN1CCCCCC1)Nc1ccc(F)c(F)c1 | - | . | - | - | - | .
CNC(=S)N/N=C(\C)c1cccc([N+](=O)[O-])c1 | - | . | - | - | - | .
CC(C)(C)NC(=O)CSc1nc2scc(-c3ccccc3)c2c(=O)[nH]1 | - | . | - | - | - | -
CN1CCN(C(=O)c2cc3nc(-c4ccc(F)cc4)cc(C(F)(F)F)n3n2)CC1 | - | - | . | - | - | -
C/C(=N\O)c1ccc2c3ccccc3n(C)c2c1 | - | . | - | - | - | .
CCOc1ccc(S(=O)(=O)NCCCN2CCOCC2)cc1 | - | - | . | 92 | - | -
Cc1nnc(SCC2=C(C(=O)O)N3C(=O)C(NC(=O)c4cc(F)c(F)cc4Cl)C3SC2)s1 (stereo not drawn) | - | - | - | - | - | -
CCCCOc1ccc(C(O)C(CN2CCCCC2)c2ccccc2)cc1 (stereo not drawn) | - | - | - | 70 | - | -
C=CCNC(=O)/C(C#N)=C/c1c(C)nn(-c2ccc(Cl)cc2)c1Cl | - | . | - | 89 | - | .
COCCNC(=O)/C(C#N)=C/C=C/c1ccccc1[N+](=O)[O-] | - | - | - | 80.9 | - | .
N#CC(C#N)=C1C=CC=CN1/C(=C\c1ccco1)C(=O)c1ccc(-c2ccccc2)cc1 | - | . | - | 100.0 | - | .
CCc1ccc(NC(=S)NCc2cccnc2)cc1 | - | . | - | . | . | .
Oc1ccc(Nc2nc3ccccc3nc2Nc2ccc(O)cc2)cc1 | - | - | - | 92 | - | -
Cc1c(/C=N/NC(=O)c2ccc(O)cc2)c2ccccn2c1C(=O)c1ccc(F)cc1 | - | - | - | 92 | - | -
CCCCC(=Nc1ccccc1OC)C1=C(O)CC(c2ccccc2)CC1=O (stereo not drawn) | - | - | - | - | - | -
SMILES | Insulin prom up | ROMK mod | KCC2 mod | L major viab | WT yeast gro inh | Insulin prom inh
CCN1CCN(C(=S)NCc2ccc(C)cc2)CC1 | - | . | - | 83.4 | - | .
Cc1cc(C)c(S(=O)(=O)c2ccccc2)c(N(C)C)n1 | - | . | . | - | - | -
O=C(c1ccc(Br)o1)N1CCc2ccccc21 | - | - | - | - | - | .
CCOC(=O)C1(CCCc2ccccc2)CCN(C(=O)CN2C(=O)CSC2=O)CC1 | - | - | - | - | - | .
COc1cc(OC)cc(C(=O)NCC(=O)OCC(=O)c2ccc3c(c2)-c2ccccc2C3)c1 | - | . | - | - | - | .
COc1cc(/C=N\NC(=O)c2c(C)nc3cc(C)ccn23)ccc1O | . | - | . | - | - | -
O=C1CN2C(=Nc3ccc(Cl)cc3C2c2ccccc2)CN1 (stereo not drawn) | - | . | - | - | - | -
Cc1nn(-c2cc(N3CCCCCC3)ccc2[N+](=O)[O-])c(=O)c2ccccc12 | - | . | - | - | - | -
Cc1ccc2nc3c(c(Nc4ccc5c(c4)OCCO5)c2c1)CCC3 | - | - | - | 98 | - | -
CN(C)CCN1CCc2ccccc21 | - | - | - | 78 | - | -
COc1ccc(S(=O)(=O)NCC2CCCN(Cc3ccccc3C)C2)cc1 (stereo not drawn) | - | - | - | 99 | - | .
O=C(NC(=S)Nc1ccc(S(=O)(=O)N2CCCCC2)cc1)c1ccccc1 | - | 2.8 | - | - | - | -
COc1ccc(-n2c(O)c(/C=N/n3cnnc3)c3ccccc3c2=O)cc1 | - | - | . | - | - | -
O=C(Nc1cccc(C(=O)N2CCOCC2)c1)c1ccccc1 | - | . | - | - | - | -
CCOC(=O)c1sc(NC(=S)NC(=O)c2ccco2)nc1C | - | . | 47 | - | - | .
O=C(CSc1nc2ccccc2n1S(=O)(=O)c1ccccc1)N1CCCCC1 | - | . | - | - | - | -
CN(C)c1ccc(SC#N)cc1 | - | . | . | . | . | .
CCCC1=[N+](CC(=O)c2ccccc2)CCn2c(C)ccc21 | . | . | - | 90 | - | -
O=C1CSC(c2ccco2)N1 (stereo not drawn) | . | - | . | - | - | .
Cc1sc(NC(=S)NC(=O)C2CCCCC2)c(C(N)=O)c1C | - | . | - | 63 | - | -
CCC(C)(C)n1nnnc1C(c1cccnc1)N1CCCC(C)C1 (stereo not drawn) | . | - | - | 87 | - | -
COC(=O)C1=C(N)n2c(s/c(=C\c3cccnc3)c2=O)=C(C(=O)OC)C1c1cccnc1 (stereo not drawn) | 3.2 | . | - | - | - | -
Cc1cc([N+](=O)[O-])nn1CC(=O)NCc1ccco1 | - | - | - | 50 | - | -
CC(C)(C)NC(=O)C1CC(=O)OC12CCCCC2 (stereo not drawn) | - | . | . | - | - | -
COc1ccc(C2/C=C\CN(C(=O)c3ccc(C)cc3)CC(=O)N2Cc2ccc(F)cc2)cc1 (stereo not drawn) | . | . | - | . | . | .
SMILES | Insulin prom up | ROMK mod | KCC2 mod | L major viab | WT yeast gro inh | Insulin prom inh
C=CCc1cccc(CNc2c(C)n(C)n(-c3ccccc3)c2=O)c1O | - | . | . | - | - | 75.8
CCN(CC)S(=O)(=O)c1ccc(C(=O)Nc2ccc(Cc3ccncc3)cc2)cc1 | - | - | - | 99.1 | - | -
CCN(CC)C(=O)/C=C/c1ccc(OC)c(S(=O)(=O)N2CCCCC2)c1 | - | - | . | - | - | -
CCN(CC)S(=O)(=O)c1ccc(C(=O)NCCc2ccccn2)cc1 | - | - | - | - | - | -
Cc1cccc(NC(=O)c2cccc(NS(=O)(=O)c3ccc(Cl)cc3)c2)c1 | - | . | - | - | - | -
CC(=O)c1ccc(NCC(=O)N2CCN(c3ccccc3)CC2)cc1 | - | - | - | - | - | -
